From PubChem BioAssay
SRC3 TRFRET art = TR-FRET artefact, counter-screen to PPARgamma/SRC-3 agonist assay | PPARgamma/SRC-3 format; active compounds read high | TR-FRET ratio at 8 µM | 0.39% of 99,000 active | AID 1048
SRC1 TRFRET art = counter-screen for PPARgamma SRC-1 recruitment agonists: TR-FRET artefact. TR-FRET detection artefact counter-screen, emission ratio; active compounds read high. TR-FRET ratio at 8 µM. 0.34% of 99,000 active. AID 1051; in the data active = TR-FRET ratio above about 2300
PPARg SRC1 recr = agonists of human PPARgamma SRC-1 coactivator recruitment; P37231; PPARgamma-SRC-1 coactivator recruitment biochemical assay; activation, % at 8 µM; 0.41% of 200,000 active; AID 631; in the data active = activation above about 19%
Target sequence (P37231 whole entry, looked up): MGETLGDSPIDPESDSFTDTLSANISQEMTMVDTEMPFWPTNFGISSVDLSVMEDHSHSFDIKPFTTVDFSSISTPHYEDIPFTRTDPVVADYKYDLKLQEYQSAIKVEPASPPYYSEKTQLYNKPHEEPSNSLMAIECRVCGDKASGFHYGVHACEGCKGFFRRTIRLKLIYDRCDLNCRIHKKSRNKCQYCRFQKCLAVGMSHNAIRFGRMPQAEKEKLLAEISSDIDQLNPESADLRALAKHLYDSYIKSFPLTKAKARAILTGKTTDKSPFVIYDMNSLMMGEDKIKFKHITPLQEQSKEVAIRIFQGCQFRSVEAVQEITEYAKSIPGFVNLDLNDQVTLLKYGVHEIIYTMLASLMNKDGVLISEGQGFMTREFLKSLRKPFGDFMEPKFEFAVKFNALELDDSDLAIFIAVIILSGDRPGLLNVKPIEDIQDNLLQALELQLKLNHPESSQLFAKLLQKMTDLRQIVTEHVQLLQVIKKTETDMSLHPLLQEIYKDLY
PPARg SRC3 recr = agonists of human PPARgamma SRC-3 coactivator recruitment. P37231. activation, % at 8 µM. 0.26% of 200,000 active. biochemical PPARgamma/SRC-3 coactivator recruitment assay; in the data active = activation above about 23%
SRC2 TRFRET art = TR-FRET artefact, counter-screen to PPARgamma/SRC-2 agonist assay | AID 1049 | active compounds read high | TR-FRET ratio at 8 µM | 0.4% of 200,000 active
PPARg SRC2 recr = PPARgamma-driven SRC-2 recruitment agonism; P37231; activation, % at 8 µM; 0.34% of 200,000 active; PPARgamma LBD-SRC-2 recruitment, biochemical; AID 1032; in the data active = activation above about 22%
Numbers stand for hits; 0 = inactive; - = no result given. A selection: hits, their analogues and other compounds. The true share with any hit is near 0.9%. Cut-off read from the data, not from the text of the source, unless noted: active = TR-FRET ratio above about 2000; inactive = the rest.

SMILES	SRC3 TRFRET art	SRC1 TRFRET art	PPARg SRC1 recr	PPARg SRC3 recr	SRC2 TRFRET art	PPARg SRC2 recr
C=CCn1c(SCC(=O)NCc2ccc3c(c2)OCO3)nc2scc(-c3ccccc3)c2c1=O	-	-	0	0	1974	0
CCn1cc(/C=C/C(=O)Nc2c(C)nn(Cc3ccccc3C)c2C)cn1	0	0	0	0	0	0
COc1ccc(C2C(C(C)=O)=C(O)C(=O)N2c2nc3ccccc3s2)cc1OC (stereo not drawn)	2067	0	0	0	0	0
O=C(Nc1nnc(C(F)(F)F)s1)c1ccc(Br)s1	2443	0	0	0	2104	0
Cn1c(=O)n(C)c2cc(NC(=O)c3ccccc3[N+](=O)[O-])c(Br)cc21	0	0	0	0	1997	0
CC1CCC(NC(=O)CCNC(=O)c2ccccc2)CC1 (stereo not drawn)	0	0	0	0	0	0
CSc1cc(-c2ccc(Cl)cc2)n(Cc2ccccc2)c(=O)c1C#N	-	-	0	43	0	0
CCOCCCNCc1ccc(OC)c(OC)c1	-	-	0	0	2500	34.4
O=C1COc2ccc(N3C(=O)C=CC3=O)cc2N1	0	0	0	0	0	0
Cn1c(=O)nc2n(Cc3ccccc3)c3cccc(Cl)c3cc-2c1=O	0	0	0	0	0	0
Cn1cc(Cl)c(-c2n[nH]c(=S)n2-c2ccc(F)cc2)n1	0	2344	0	0	0	0
CCOC(=O)c1ccccc1NC(=O)c1cn(-c2ccc(C)c(C)c2)c(=O)c2ccccc12	0	0	0	0	3144	130.3
CCOCCCn1c(SCC(=O)NCc2ccc3c(c2)OCO3)nc2ccccc2c1=O	0	0	0	0	0	0
O=C1CCCN1CCC1CCN(C(=S)Nc2ccc(F)cc2)CC1	-	-	0	0	0	22
CSc1nc(N)nc(SCC(=O)C23CC4CC(CC(C4)C2)C3)c1C#N	-	-	0	0	0	0
N=C1/C(=C\c2ccc(OCc3ccccc3)cc2)C(=O)N=C2SC(N3CCCC3)=NN12	0	0	0	0	0	0
CCn1c(C)nc2cc(C(=O)N/N=C/c3cccc(O)c3O)ccc21	0	0	0	0	0	0
CCOC(=O)c1c(NC(=O)CSc2nnc(-c3c[nH]c4ccccc34)n2CCOC)sc2c1CCCCC2	0	0	0	0	0	0
COc1ccc(C2CC(c3ccccc3)=NN2C(=O)COC(=O)c2ccc(Cl)nc2)cc1 (stereo not drawn)	0	0	0	0	0	0
CCCCc1ccc(-c2nc(NC(=O)C3C4CCC(O4)C3C(=O)O)sc2C)cc1 (stereo not drawn)	-	-	0	0	0	0
N#Cc1c(N)sc(=S)c2c1CCCC2	-	-	0	0	2023	0
CCOc1ccccc1-c1nc(-c2ccc(NC(=O)Cc3ccccc3OC)cc2)no1	-	-	0	0	2140	0
CSc1ccccc1NC(=O)c1cc(-c2cccnc2)nc2ccc(Br)cc12	2157	0	0	0	0	0
CCOC(=O)c1sc(=NC(=O)COc2ccc(Cl)cc2)n(C)c1C	0	0	0	0	0	0
O=C(CSc1nc2cccnc2n1Cc1ccccc1)NCc1ccco1	-	-	34	0	0	0
SMILES	SRC3 TRFRET art	SRC1 TRFRET art	PPARg SRC1 recr	PPARg SRC3 recr	SRC2 TRFRET art	PPARg SRC2 recr
Cc1ccccc1-c1nnc(-c2cccs2)o1	0	0	0	0	0	0
O=C(CSc1ncnc2scc(-c3ccccc3)c12)N1CCN(c2ccccc2F)CC1	2200	0	0	0	0	0
O=C(Nc1ccc2oc(-c3ccccc3)nc2c1)c1ccccc1F	-	-	0	0	0	0
CC(=O)N1N=C(c2cccs2)CC1c1ccc(C)o1 (stereo not drawn)	0	2339	0	0	0	0
CCCOc1ccc(CNCCCOCC)cc1OC	0	0	0	0	0	0
C(=N\C(/N=C/c1ccco1)c1ccco1)/c1ccco1	0	0	0	0	0	0
COc1ccc(NS(=O)(=O)c2ccc(N3CCOCC3)c(NC(=O)c3ccc(OC)cc3)c2)cc1	0	0	0	0	0	0
O=C(Nc1ccc(Cl)c(Cl)c1)Nc1cc(S(=O)(=O)N2CCOCC2)ccc1N1CCCC1	0	0	0	0	0	0
COc1cccc(NC(=O)Cc2nc(-c3ccccc3)sc2-c2ccc(C)cc2)c1	3358	3241	0	0	2590	0
CN1CCc2c(sc3c2C(=O)NC(c2cccs2)N3)C1 (stereo not drawn)	-	-	0	0	0	0
CC(C)CNS(=O)(=O)c1cc(C(=O)OCC(=O)c2ccc3c(c2)OCCO3)c(Cl)cc1Cl	2107	0	0	0	0	0
CSc1nc2sc3c(c2c(=O)[nH]1)CCCC3	-	-	0	0	0	0
Cc1ccc(-c2csc3ncnc(SCC(=O)NCc4ccc5c(c4)OCO5)c23)cc1	-	-	0	0	2614	0
CC1(C)CC(=O)C2=C(C1)N(c1ccc(F)cc1)C(=O)C2(NC(=O)c1ccccc1)C(F)(F)F (stereo not drawn)	0	0	0	0	0	0
CSc1cccc(NC(=S)NCCCN2CCN(c3ccc(F)cc3)CC2)c1	0	0	0	0	0	0
C=CCN1C=CC(=C/C=C(/C#N)C(=O)OCC)C=C1	-	-	26	0	0	0
Cc1ccc(-c2nn(-c3ccccc3)cc2NC(=O)CCl)cc1	0	0	0	0	0	0
O=C(Nc1nc(-c2cccs2)cs1)c1ccc(S(=O)(=O)N2CCCC2)cc1	-	-	0	0	2064	0
Cc1nc2ccccc2nc1OCC(=O)NCC(F)(F)F	0	2331	0	0	0	0
O=C(c1cn(-c2ccccc2)nc1-c1cccs1)N1CCN(c2ccc(F)cc2)CC1	-	-	0	0	2165	0
N#CC1=C2SCN(c3ccccc3)CN2C(=O)CC1c1cccs1 (stereo not drawn)	-	-	0	0	2021	0
CCc1ccc(C(=O)NNC(=S)Nc2ccc(S(N)(=O)=O)cc2)s1	0	0	0	0	0	0
COc1ccc(NS(=O)(=O)c2c(C)n(C)c(=O)n(C)c2=O)cc1OC	-	-	0	0	0	23.6
COc1ccc(-c2cc(-c3cccs3)c(C#N)c(SCC(=O)NCc3ccccc3)n2)cc1	-	-	39.4	0	0	0
CCOC(=O)c1sc2nc(CC(=O)OC)nc(NCc3ccc(F)cc3)c2c1C	-	-	0	0	3064	57.2
SMILES	SRC3 TRFRET art	SRC1 TRFRET art	PPARg SRC1 recr	PPARg SRC3 recr	SRC2 TRFRET art	PPARg SRC2 recr
CCCc1cc(NC(=O)CCl)n(-c2ccccc2)n1	0	0	0	0	0	0
Cc1ccc(-c2csc3nc[nH]c(=S)c23)cc1C	0	0	0	0	0	0
CCOC(=O)c1c(NC(=O)C(C)Sc2cn(C)c3ccccc23)sc2c1CCC2 (stereo not drawn)	0	0	0	0	0	24.3
COc1cc(CNCCN(C)C)c(Br)cc1OC1CCCC1	0	0	0	0	0	0
COc1ccc2nc(C)cc(SCC(=O)Nc3c(C)cccc3C)c2c1	0	0	0	0	1994	26.4
O=C1CC(c2ccc(Cl)cc2)SC(N(c2ccccc2)c2ccccc2)=N1 (stereo not drawn)	0	0	0	0	0	0
O=c1c(Cl)c(Cl)cnn1-c1ccccc1	0	0	0	0	0	0
